The values below come from PubChem BioAssay AID740 (SRMLSC, 2007).

The campaign covered roughly 96,000 compounds. About 65 (0.07%) were called active. This is one part of a sample in which actives are shown more often than they occur. No stated cut-off is given here; in the data, active means inhibition above about 25%; inactive means the rest.

This assay is described as follows: unspecified inhibition readout at 50 µM (AID 740). The conditions noted are these: unspecified screen; hits give high values.
Turning to `CN(C)CCNc1ncnc2c1sc1nc(N3CCOCC3)c3c(c12)CC(C)(C)SC3`, the inhibition (usually the percentage by which the read-out fell short of the control) was “inactive”.

For the molecule `CCNc1nc(NCC)nc(SCCOC(=O)COc2ccc(Cl)cc2Cl)n1`, the inhibition result is “inactive”.

For the molecule `CNS(=O)(=O)c1cccc(C(=O)Nc2cccc(Cl)c2)c1`, the inhibition entry was “inactive”.

`CC(C)(C)c1ccc(OCCn2ccccc2=O)cc1`: the inhibition is 25.3% (active).

For `CC(C)c1ccc(C2NC(=O)NC3=C2CCc2ccccc23)cc1` (stereo not drawn), the inhibition is 5.37% (inactive).

`CC1CCCN(c2ccc(C(=O)NCc3cccs3)cn2)C1` (stereo not drawn): the inhibition was 0.47% (inactive).

Consider `CC(C)(C)OC(=O)NCCc1nnc(SCc2ccc(Cl)cc2Cl)o1`, for which the inhibition was 4.81% (inactive).

`CC#CCCC(=O)N1C=Cc2ccccc2C1C#N` (stereo not drawn): the inhibition entry is “inactive”.

In the case of `O=C1CSC(=S)N1c1cccnc1`, the inhibition result was “inactive”.

For `O=S(=O)(c1ccccc1)N1C2CCC1CC(O)(c1cccnc1)C2` (stereo not drawn), the inhibition is 0.08% (inactive).

Take `Cc1cc(C)n(S(=O)(=O)/C=C/c2ccccc2)n1`: the inhibition was 40.1% (active).

With `O=C(CN1CCN(C2CCCCC2)CC1)NCCC1=CCCCC1`, the inhibition result was “inactive”.

Take `c1ccc(OCc2nnc3sc(C4COc5ccccc5O4)nn23)cc1` (stereo not drawn): the inhibition entry was “inactive”.

`Cc1ccc(/C=C/C(=O)c2c(C)cc(C)[nH]c2=O)cc1`: the inhibition was 35.2% (active).

As for `Cc1nc2ccc(NC(=O)C3CCN(S(=O)(=O)c4cccs4)CC3)cc2s1`, the inhibition was 30.7% (active).

For `O=C(CSc1nnc(Cc2ccccc2)n1Cc1ccco1)NC1CCCC1`, the inhibition is 4.05% (inactive).

As to `COc1ccc(C(=O)OCC(=O)Nc2ccc(OC(F)F)cc2)c(OC)c1`, the inhibition entry was “inactive”.

Consider `Cc1nc2scc(-c3ccco3)c2c(=O)n1/N=C/N(C)C`, for which the inhibition is 25.3% (active).

As to `CN1CCN(S(=O)(=O)c2ccc(NC(=O)Cc3cccs3)cc2)CC1`, the inhibition entry was “inactive”.

As to `COC(=O)c1ccc2ccn(CC(=O)NC(C)C)c2c1`, the inhibition result was “inactive”.

As to `C=CCN(c1ccc(C(=O)N2CCCC2)cc1)S(C)(=O)=O`, the inhibition result is “inactive”.

As to `Cc1ccc(NC(=O)c2noc3c2CCc2ccccc2-3)cc1`, the inhibition result is “inactive”.

As to `O=C(CN1CCN(c2ncccn2)CC1)NCCC1=CCCCC1`, the inhibition is 50.1% (active).

Turning to `Cc1cc(C)n(CC(O)Cn2c(C)c(C)c3ccccc32)n1` (stereo not drawn), the inhibition is 0.73% (inactive).

As to `CN=C(Nc1cc(C)nn1CCC#N)c1ccc(F)cc1`, the inhibition is 0.15% (inactive).

For the molecule `Nc1nc(-c2ccco2)nn1C(=O)c1ccc(Cl)cc1`, the inhibition was 0.07% (inactive).

As to `O=C(c1cnn2c(C(F)(F)F)cc(-c3ccc(Br)cc3)nc12)N1CCOCC1`, the inhibition is 1.01% (inactive).

On to `O=C(O)c1cc2nc(-c3ccc(F)cc3)cc(C(F)(F)F)n2n1`, for which the inhibition was 1.93% (inactive).

With `O=C(CSc1ccc2nnc(-c3ccccc3)n2n1)NCc1ccco1`, the inhibition is 3.91% (inactive).

As for `NC(=O)CSc1nnc2sc3ccccc3n12`, the inhibition is 20.1% (inactive).

In the case of `CS(=O)(=O)N1CCN(c2ccccc2NC(=O)Cc2ccc(Cl)cc2)CC1`, the inhibition was 1.42% (inactive).

Regarding `CS(=O)(=O)c1nc(-c2ccccc2)cc(C(F)(F)F)n1`, the inhibition entry is “inactive”.

Take `CCc1c(C)[nH]c2nc3ccccc3n2c1=O`: the inhibition was 1.48% (inactive).

As to `COc1cc2[nH]c(=O)n(CCC(=O)NC3CCCC3)c(=O)c2cc1OC`, the inhibition is 0.82% (inactive).

With `COc1ccc(OC)c(-n2c(SCC(=O)NCc3ccco3)nnc2-c2c[nH]c3ccccc23)c1`, the inhibition is 0.83% (inactive).

Regarding `CC(C)c1ccc(C(=O)N(c2ccccn2)C(C)c2ccco2)cc1` (stereo not drawn), the inhibition was 4.01% (inactive).

Turning to `COCCNC(=O)C(c1ccccc1C)N(CCOC)C(=O)Cn1nnc2ccccc21` (stereo not drawn), the inhibition was 1.03% (inactive).

Regarding `Cc1sc2nc3c4ccccc4c(NCc4ccco4)nn3c(=O)c2c1C`, the inhibition was 26.7% (active).

With `O=C(Nc1ccccc1-c1ccccc1)c1ccc(NC(=O)c2ccco2)cc1`, the inhibition is 61.8% (active).

Regarding `NC(=S)NNc1cccc(Cl)c1`, the inhibition result was “inactive”.

As for `COc1ccc(-c2cc(C(F)(F)F)nc(SCCC(=O)Nc3cc(C)on3)n2)cc1`, the inhibition entry is “inactive”.

`CCOC(=O)C1=C(C)Nc2nc(SC)nn2C1c1ccc(C(=O)OC)cc1` (stereo not drawn): the inhibition was 0.25% (inactive).

For `O=C1CCCN1CCCNc1ccc(S(=O)(=O)N2CCCCC2)cn1`, the inhibition was 0.14% (inactive).

For `CCC(CC)c1nnc(NC(=O)CN2C(=O)C3C4C=CC(C4)C3C2=O)s1` (stereo not drawn), the inhibition result is “inactive”.

Take `CCC1(c2cccc(Cl)c2)NC(=O)N(Cc2cc(C(=O)OC)c(C)o2)C1=O` (stereo not drawn): the inhibition entry was “inactive”.

Take `O=C(COc1ccccc1)Nc1ccc(-c2nnc(-c3ccco3)o2)cc1`: the inhibition entry is “inactive”.

For `CCn1c(N2CCN(CC(=O)c3c[nH]c4ccccc34)CC2)nc2c1c(=O)[nH]c(=O)n2C`, the inhibition is 0.91% (inactive).

`CCS(=O)(=O)c1ccc2oc(SCC(=O)NCCC3=CCCCC3)nc2c1`: the inhibition was 10.4% (inactive).

For the molecule `COc1ccc2nnc(-c3ccccc3)n2n1`, the inhibition was 1.04% (inactive).

`O=C(CC(c1ccccc1)c1ccccc1)Nc1ccc(Cl)cn1`: the inhibition result is “inactive”.

For the molecule `COC(=O)C(C(=O)OC)C(C[N+](=O)[O-])c1ccc(OC)cc1` (stereo not drawn), the inhibition result was “inactive”.

Consider `Cn1nc(C(=O)Nc2c(-c3ccccc3)nc3sccn23)c2ccccc2c1=O`, for which the inhibition was 2.2% (inactive).

In the case of `O=C(Nc1cccc(O)c1)c1noc2c1CCc1ccccc1-2`, the inhibition was 66.5% (active).

In the case of `Cc1ccc2nc(NC(=O)C3CCN(S(=O)(=O)c4cccs4)CC3)sc2c1`, the inhibition was 2.46% (inactive).

As for `COC(=O)c1ccc(C2NC(=S)N(c3ccccc3)C(C)=C2C(=O)Nc2ccccc2OC)cc1` (stereo not drawn), the inhibition result is “inactive”.

For `O=C(CN(Cc1ccco1)C(=O)c1cc(=O)[nH]c2ccccc12)Nc1ccccc1Br`, the inhibition was 0.68% (inactive).

With `Cc1nc2ccccc2c(=O)n1C1CCCCCC1`, the inhibition is 1.75% (inactive).

Regarding `Cc1nc2nc(-c3ccc(Cl)cc3)[nH]n2c(=O)c1Cc1ccccc1`, the inhibition is 2.76% (inactive).

As for `CC(NC(=O)c1ccc(NS(C)(=O)=O)cc1)c1ccccc1` (stereo not drawn), the inhibition is 1.26% (inactive).

Regarding `COc1ccccc1NC(=O)C1CC(=O)OC1c1ccccc1` (stereo not drawn), the inhibition result was “inactive”.

As for `NS(=O)(=O)c1ccc(CCNC(=O)[C@@H]2CCCN2S(=O)(=O)c2ccccc2F)cc1`, the inhibition was 0.35% (inactive).

In the case of `COC(=O)CC(NC(=O)c1ccco1)c1ccc(C(C)C)cc1` (stereo not drawn), the inhibition result was “inactive”.

With `Cc1ccc2c(C)c(C(=O)Nc3cccnc3)oc2c1`, the inhibition was 90.2% (active).

On to `CC(=O)N1CCN(S(=O)(=O)c2cccc(C(=O)Nc3nc4c(s3)CCCC4)c2)CC1`, for which the inhibition was 0.78% (inactive).

As to `CC(C)NC(=O)CSc1nnc2sc3ccccc3n12`, the inhibition was 29.1% (active).

As to `CN1c2ccsc2C(O)=C(C(=S)Nc2ccccc2)S1(=O)=O`, the inhibition is 64.3% (active).

As for `Cc1nc2nc(-c3ccccc3)[nH]n2c(=O)c1Cc1ccccc1`, the inhibition was 62% (active).

Regarding `CNC(=O)c1ccc(Oc2ccc(C(=O)NC)cc2)cc1`, the inhibition was 0.48% (inactive).
